Screens (PubChem)
Only some compounds are listed: those with a hit (about 4.3% of all), similar ones and a draw of the others.
UBC13 inh = human UBC13 polyubiquitination inhibition | inhibition, % at 20 µM | 0.47% of 330,000 active | UBC13 polyubiquitin chain formation, TR-FRET | P61088; in the data active = inhibition above about 45%, passing the limit was not always enough; inconclusive = no clear call, values can overlap the other calls
Target sequence (P61088 whole entry, looked up): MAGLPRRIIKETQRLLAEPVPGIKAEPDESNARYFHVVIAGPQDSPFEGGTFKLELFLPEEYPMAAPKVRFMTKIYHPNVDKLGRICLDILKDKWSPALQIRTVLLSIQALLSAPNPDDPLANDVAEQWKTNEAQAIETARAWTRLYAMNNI
dFosB act = enhances mouse delta FosB homodimer DNA binding | P13346 | purified delta FosB, TAMRA-CDK5 oligo fluorescence polarization; percent of positive-control signal above neutral wells | activation, % at 25 µM | 0.99% of 340,000 active | AID 493131;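 active = mean activation above about 17%, with every replicate also reaching it, limit read from the data, passing the limit was not always enough; inconclusive = only one of the two conditions met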
GRIN3A LBD mod = NR3A (human) ligand-binding domain modulation; NR3A LBD differential scanning fluorimetry, Tm shift; 0% = protein alone, 100% = glycine-bound protein; Tm shift relative to glycine control, % at 25 µM; 2.5% of 340,000 active; AID 1259313;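 active = melting temperature shift of at least 10% of the positive control shift, at one fixed dose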
NALP1 inh = NALP1 inhibition. S. cerevisiae NALP1/ASC/caspase-1 growth, X-gal OD620, 72 h. inhibition, % at 10 µM. 0.61% of 280,000 active; in the data active = inhibition mostly above about 24%, no sharp cut-off; inactive = mostly below about 32%
CR mimetic SO = yeast age-related superoxide inhibition as caloric restriction mimetic | S. cerevisiae aged cells, superoxide DHE fluorescence; stronger effect = lower value | 0.18% of 330,000 active | superoxide response (% of plate mean), % at 10 µM;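 active = superoxide response under a set limit, about three screen SD below normal, cut at about 65% in these data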;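 note: yeast aged for seven days with compound at 30 °C before DHE staining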
Casp3 counter = inhibits human caspase-3 in UBC13 counter-screen | shares compounds with UBC13 inh | Recombinant caspase-3, Caspase-Glo 3/7 luminescence, 60 min | inhibition, % at 20 µM | 4% of 1,400 active | AID 488856;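 active = mean inhibition across replicates above about 26%, limit read from the data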
Target sequence (P42574 whole entry, looked up): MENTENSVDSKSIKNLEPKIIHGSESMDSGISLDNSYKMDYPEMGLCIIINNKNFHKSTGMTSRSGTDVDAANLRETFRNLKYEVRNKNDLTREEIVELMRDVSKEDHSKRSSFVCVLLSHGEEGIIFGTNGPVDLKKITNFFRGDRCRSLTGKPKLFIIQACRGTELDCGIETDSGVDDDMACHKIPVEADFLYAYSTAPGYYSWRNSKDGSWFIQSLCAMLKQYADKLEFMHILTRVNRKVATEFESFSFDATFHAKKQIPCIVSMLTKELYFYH
UBC13 confirm = confirmation of human UBC13 polyubiquitin inhibitors | shares compounds with UBC13 inh | UBC13 polyubiquitination, TR-FRET, biochemical | 68% of 1,400 active | inhibition, % at 10 µM; in the data active = inhibition above about 45%; inconclusive = no clear call, values can overlap the other calls
Each line names hits and unclear results; the compound was inactive in the other large screens (follow-up assays come after a bar, where shown).

C#CCOCCOCCOCCNc1nc(N2CCN(C(=O)[C@H](Cc3ccc(O)cc3)n3cc([C@@H](N)CC(C)C)nn3)CC2)nc(N2CCN(C(=O)[C@H](Cc3cc4ccccc4[nH]3)n3cc([C@@H](N)CC(C)C)nn3)CC2)n1	UBC13 inh 80 (no result: dFosB act, CR mimetic SO) | Casp3 counter inactive | UBC13 confirm 62
CCOC(=O)[C@H]1[C@H]2COc3cc(OC)ccc3[C@@H]2N2C(=O)N(c3cccc(Cl)c3)C(=O)[C@@]12C	none
Cn1c(SCC(=O)NCC2CCCO2)ncc(C(=O)Nc2ccc(Cl)cc2)c1=O (configuration not stated)	UBC13 inh 58.2 (no result: NALP1 inh) | Casp3 counter 97.5 | UBC13 confirm 68.9
CC[C@H](C)Cc1cn([C@@H](CCCCN)C(=O)NCCCCCCCCCCC(=O)N2CCNCC2)nn1	UBC13 inh 47.0 (no result: NALP1 inh) | Casp3 counter inactive | UBC13 confirm 45.0
COc1ccccc1NC(=O)c1c(N=Cc2ccccc2O)cnn1C	UBC13 inh 86.7 (no result: dFosB act, GRIN3A LBD mod) | Casp3 counter inactive | UBC13 confirm 96.4
CCOc1ccc(NC(=O)c2nnn(CC(=O)Nc3ccccc3OC)c2N)cc1	none
C1CCC(C(CC2CCCCN2)C2CCCCC2)CC1 (configuration not stated)	UBC13 inh 80, NALP1 inh 71 | Casp3 counter inactive | UBC13 confirm 66
Cn1c(=O)c2c(SCC(=O)N3CCN(c4ccccc4)CC3)nc(C3CC3)nc2n(C)c1=O	UBC13 inh 63.1 | Casp3 counter inactive | UBC13 confirm inconclusive
CCCCCCCCCCCCCCCC[n+]1ccc(C(N)=O)cc1	UBC13 inh 88.9, dFosB act 45.1, GRIN3A LBD mod 15.5, NALP1 inh 95.9 | Casp3 counter inactive | UBC13 confirm 99.4
CCCCCCCCCCCCCCCC[n+]1cccc(C(=O)N(CC)CC)c1	UBC13 inh 69.6, NALP1 inh 70.7 | Casp3 counter inactive | UBC13 confirm 93.6
COc1ccc(S(=O)(=O)N2CCN(c3ccc4nnc(-c5ccccc5)n4n3)CC2)cc1	UBC13 inh 51.2 | Casp3 counter inactive | UBC13 confirm inactive
COc1ccc(OCC(=O)NNC(=O)c2ccccn2)cc1	UBC13 inh 69 | Casp3 counter inactive | UBC13 confirm 96
O=C(Nc1c(C(=O)N2CCCCC2)cnn1-c1ccccc1)c1ccccc1F	none
CCN1CCN(CCCNC(=O)c2ccc(/C=C3/Sc4ccccc4N(Cc4ccccc4F)C3=O)cc2)CC1	UBC13 inh 46.5 | Casp3 counter inactive | UBC13 confirm 53.9
CCOc1ccc(NC(=O)CSc2nnc(NC(=O)C3CC3)s2)cc1	none
C=CCNc1nc2c(c(=O)[nH]c(=O)n2C)n1CC(O)COc1ccc2ccccc2c1 (configuration not stated)	none (no result: CR mimetic SO)
CCCCOc1cccc(C2C(C(=O)c3cccs3)=C(O)C(=O)N2Cc2cccnc2)c1 (configuration not stated)	none
CCOc1ccc(NC(=O)CCCOc2cc(=O)n(C)c3ccccc23)cc1	UBC13 inh 73.8 | Casp3 counter inactive | UBC13 confirm 76.1
CCCCCCCCOC(=O)c1c(CSC(=N)N)n(C)c2cc(Br)c(OC(C)=O)cc12	UBC13 inh 95.5, GRIN3A LBD mod 39.8 (no result: dFosB act) | Casp3 counter inactive | UBC13 confirm 113.7
CCc1ccc(-c2cc(C(=O)N/N=C/c3ccccn3)[nH]n2)cc1	UBC13 inh 49.9 | Casp3 counter inactive | UBC13 confirm 53.9
CCOc1ccc(C=NNc2ccc(S(=O)(=O)Nc3ccccc3C(=O)O)cc2[N+](=O)[O-])cc1	none (no result: NALP1 inh)
CCCCCCCC[n+]1cccc(C(=O)N(CC)CC)c1	none
CC(NC(=O)C(C)N1CCN(Cc2ccccc2)CC1)c1ccc(F)cc1 (configuration not stated)	none
CCC(C(=O)NC1CCCC1)N(C(=O)c1snc(C(N)=O)c1N)c1ccc(OC)cc1 (configuration not stated)	UBC13 inh 52 | Casp3 counter inactive | UBC13 confirm 62
C#CCOCCOCCOCCNc1nc(N2CCN(C(=O)CCCCCCCCCCNC(=O)[C@H](CCCCN)n3cc(C)nn3)CC2)nc(N2CCN(C(=O)CCCCCCCCCCNC(=O)[C@H](CCCN=C(N)N)n3cc(C[C@@H](C)CC)nn3)CC2)n1	UBC13 inh 122.6 (no result: dFosB act, NALP1 inh) | Casp3 counter inactive | UBC13 confirm 127.3
NC1=NC[C@@H](Cc2ccc(O)cc2)N1CCc1cccc(F)c1	none (no result: NALP1 inh)
CC(C(=O)NC1CCCC1)N(C(=O)c1snc(C(N)=O)c1N)c1ccc2c(c1)OCCO2 (configuration not stated)	UBC13 inh 72 | Casp3 counter inactive | UBC13 confirm 72
COc1ccc(Nc2nc(NCC3CCCO3)c3ccccc3n2)c(OC)c1 (configuration not stated)	dFosB act inconclusive
CCN(CC)c1ccc(/C=C2\CCC(/C=N/NC(=O)c3ccc(=O)n(C)c3)=C2N2CCOCC2)cc1	UBC13 inh 53 | Casp3 counter inactive | UBC13 confirm inactive
Cc1cc(C)c2sc(N(CCCN(C)C)C(=O)c3ccc(S(=O)(=O)N(C)Cc4ccccc4)cc3)nc2c1	UBC13 inh 95.9 (no result: NALP1 inh) | Casp3 counter inactive | UBC13 confirm 115.4
COc1ccc(-c2noc(CCC(=O)NCCCN3CCC(Cc4ccccc4)CC3)n2)cc1	UBC13 inh 90 | Casp3 counter inactive | UBC13 confirm 106
CC1CN(S(=O)(=O)c2ccc(C(=O)N(CCCN(C)C)c3nc4cc5c(cc4s3)OCCO5)cc2)CC(C)O1 (configuration not stated)	none (no result: NALP1 inh)
Cc1ccc(NS(=O)(=O)c2c(C(=O)N3CCCCCC3)c(C)n(C)c2C)c(Cl)c1	none
Cc1c(CCOC(=O)CC23CC4CC(CC(C)(C4)C2)C3)sc[n+]1CC(=O)c1ccccc1	UBC13 inh 63 | Casp3 counter inactive | UBC13 confirm 52
C[C@@H]1O[C@@H](O[C@H]2[C@H](Oc3cc(O)c4c(c3)O[C@H](c3ccc(O)cc3)CC4=O)O[C@H](CO)[C@@H](O)[C@@H]2O)[C@H](O)[C@H](O)[C@H]1O	UBC13 inh 95 | Casp3 counter inactive | UBC13 confirm 98
CCN(Cc1ccccc1)S(=O)(=O)c1ccc(C(=O)N(CCCN(C)C)c2nc3c(F)cccc3s2)cc1	none
CCOc1ccc(NC(=O)CN(C)C(=O)c2cc(S(=O)(=O)N3CCCCC3)ccc2C)cc1OCC	none (no result: NALP1 inh)
O=C1c2cccc3cccc(c23)C(=O)N1CCN1CCN(CC(O)COc2ccccc2)CC1 (configuration not stated)	UBC13 inh 53.8 | Casp3 counter inactive | UBC13 confirm inactive
N#CCCN(C(=O)COC(=O)c1cc(S(=O)(=O)N2CCOCC2)ccc1Cl)c1ccc(F)cc1	none (no result: NALP1 inh)
COc1ccc([N+](=O)[O-])cc1N(CC(=O)N1CCCC1)S(C)(=O)=O	none
COc1ccc(-c2cc(C(=O)Nc3c(C)n(C)n(-c4ccccc4)c3=O)no2)cc1OC	none
Nc1nccnc1C(=O)OCC(=O)c1ccc[nH]1	none (no result: NALP1 inh)
CCc1nc2ccccc2c(C(=O)OCC(=O)C(C)(C)C)c1C	none
C#CCOCCOCCOCCNc1nc(N2CCN(C(=O)CCCCCCCCCCNC(=O)Cn3cc(CCCCCN)nn3)CC2)nc(N2CCN(C(=O)CCCCCCCCCCNC(=O)[C@@H]([C@H](C)O)n3cc(C)nn3)CC2)n1	UBC13 inh 116.2 (no result: NALP1 inh) | Casp3 counter inactive | UBC13 confirm 118.5
CC1CCCCC12NC(=O)N(CC(=O)Nc1ccc(N3CCCCC3)cc1)C2=O (configuration not stated)	none (no result: NALP1 inh, CR mimetic SO)
Cc1c(CCOC(=O)CC23CC4CC(CC(C4)C2)C3)sc[n+]1CC(=O)c1ccc(Br)cc1	UBC13 inh 47 | Casp3 counter inactive | UBC13 confirm 69
O=C(Nc1nnc(C2CC2)s1)c1cncc(Br)c1	none (no result: NALP1 inh)
COc1cc(/C=C/c2cc[n+](C)cc2)ccc1OCC(=O)Nc1ccc(Cl)c(Cl)c1	UBC13 inh 102.6 | Casp3 counter inactive | UBC13 confirm 116.5
